Experimental data taken from PubChem BioAssay (NCATS).
Records with an inconclusive call do not appear. Some structures have more than one record in an assay (separate samples or runs), and their calls can disagree. Activity calls are given as the source filed them. The call rests on the fitted dose curve; in most records, active means well fitted curve in the direction sought with a large enough effect; inconclusive means small, poorly fitted or top-dose-only effect, or another doubt; inactive means no such curve, though single readings can be large; an effect the other way counts as inactive or inconclusive.

Key:
MKL-2 = assay: qHTS assay to identify novel small-molecules to repurpose for Merkel cell carcinoma treatment (AID 1296009); conditions: MCC and control cell lines, CellTiter-Glo viability, 72 h; series mostly up to 46 µM; further: nearly all actives have a fitted effect of over 60% in size; further: potency means the concentration at half of the fitted maximal effect
In short: (§1)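 Viability readout: ATP luminescence (CellTiter-Glo) after 72 hr drug exposure at 37 degree celsius. Dose-response format was 8 points for NPC and 11 points for MIPE; data normalized to in-plate controls.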

UISO = assay: as above; conditions: MCC and control cell lines, CellTiter-Glo viability, 72 h; series mostly up to 46 µM
In short: as §1

[1] = Drug repurposing screens with cells derived from glioblastoma tumor samples (AID 1345199); conditions: GBM patient neurospheres viability, ATP luminescence, 48 h; further: nearly all actives have a fitted effect of over 40% in size
In short: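 Primary testing used CD133+ neurospheres from four GBM patients, seven concentrations, 48 h exposure and ATP-based viability; confirmation added three slower-growing patient lines.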

C33A = assay: Primary qHTS to identify gynecologic anti-cancer compounds using libraries of approved drugs and bioactive compounds (AID 1345084); conditions: Gynecologic cancer cell panel viability, ATPlite luminescence, 48 h; series mostly up to 57.5 µM; further: nearly all actives have a fitted effect of over 55% in size; further: potency means the concentration at half of the fitted maximal effect
In short: (§2)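 Cytotoxicity screen measuring ATP content by luciferase luminescence. Each compound is applied at five concentrations for 48 h at 37 C with 5% CO2.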

CAOV3 = assay: as above; conditions: Gynecologic cancer cell panel viability, ATPlite luminescence, 48 h; series mostly up to 57.5 µM
In short: as §2

CASKI = assay: as above; conditions: Gynecologic cancer cell panel viability, ATPlite luminescence, 48 h; series mostly up to 57.5 µM
In short: as §2

Es-2 = assay: as above; conditions: Gynecologic cancer cell panel viability, ATPlite luminescence, 48 h; series mostly up to 57.5 µM
In short: as §2

HeLa = assay: as above; conditions: Gynecologic cancer cell panel viability, ATPlite luminescence, 48 h; series mostly up to 57.5 µM
In short: as §2

Hek293T = assay: as above; conditions: Gynecologic cancer cell panel viability, ATPlite luminescence, 48 h, control line for the selectivity index; series mostly up to 57.5 µM
In short: as §2

JEG-3 = assay: as above; conditions: Gynecologic cancer cell panel viability, ATPlite luminescence, 48 h; series mostly up to 57.5 µM
In short: as §2

OV90 = assay: as above; conditions: Gynecologic cancer cell panel viability, ATPlite luminescence, 48 h; series mostly up to 57.5 µM
In short: as §2

PA-1 = assay: as above; conditions: Gynecologic cancer cell panel viability, ATPlite luminescence, 48 h; series mostly up to 57.5 µM
In short: as §2

SKOV3 = assay: as above; conditions: Gynecologic cancer cell panel viability, ATPlite luminescence, 48 h; series mostly up to 57.5 µM
In short: as §2

Tov-21-G = assay: as above; conditions: Gynecologic cancer cell panel viability, ATPlite luminescence, 48 h; series mostly up to 57.5 µM
In short: as §2

Tov112D = assay: as above; conditions: Gynecologic cancer cell panel viability, ATPlite luminescence, 48 h; series mostly up to 57.5 µM
In short: as §2

WaGa = assay: qHTS assay to identify novel small-molecules to repurpose for Merkel cell carcinoma treatment (AID 1296009); conditions: MCC and control cell lines, CellTiter-Glo viability, 72 h; series mostly up to 46 µM; further: nearly all actives have a fitted effect of over 60% in size; further: potency means the concentration at half of the fitted maximal effect
In short: as §1

MKL-1 = assay: as above; conditions: MCC and control cell lines, CellTiter-Glo viability, 72 h; series mostly up to 46 µM
In short: as §1

NIH3T3 = assay: as above; conditions: MCC and control cell lines, CellTiter-Glo viability, 72 h; series mostly up to 44.8 µM
In short: as §1

MCC-26 = assay: as above; conditions: MCC and control cell lines, CellTiter-Glo viability, 72 h; series mostly up to 46 µM
In short: as §1
On the % scale 0 is the no-effect control and ±100 the full control effect.

Cc1ccc(NC(=O)Nc2cc(C(F)(F)F)ccc2F)cc1Nc1ccc2c(c1)NC(=O)C2=Cc1ccc[nH]1
inactive: Potency (MKL-2)
active: Potency (UISO) 18.7 µM

CC[C@H]1OC(=O)[C@H](C)[C@@H](O[C@H]2C[C@@](C)(OC)[C@@H](O)[C@H](C)O2)[C@H](C)[C@@H](O[C@@H]2O[C@H](C)C[C@H](N(C)C)[C@H]2O)[C@](C)(O)C[C@H](C)C(=NOCOCCOC)[C@H](C)[C@@H](O)[C@]1(C)O
inactive: activity, negative = cell killing ([1]; at 45.9 µM (top of the series), tumour line B) -8.15% | activity, negative = cell killing ([1]; at 45.9 µM (top of the series), tumour line D) 4.24% | activity, negative = cell killing ([1]; at 46.1 µM (top of the series), tumour line C) -6.06%

C[C@@H]1C[C@H]2[C@@H]3CCC4=CC(=O)C=C[C@]4(C)[C@@]3(F)[C@@H](O)C[C@]2(C)[C@@]1(O)C(=O)CO
inactive: Potency (C33A) | Potency (CAOV3) | Potency (CASKI) | Potency (Es-2) | Potency (HeLa) | Potency (Hek293T) | Potency (JEG-3) | Potency (OV90) | Potency (PA-1) | Potency (SKOV3) | Potency (Tov-21-G) | Potency (Tov112D)

CCc1cc(-c2n[nH]c(C)c2-c2ccc3c(c2)OCCO3)c(O)cc1O
inactive: Potency (MKL-2)

COc1c(C)cnc(Cn2cnc3c(Cl)nc(N)nc32)c1C
active: Potency (UISO) 0.743 µM | Potency (WaGa) 0.209 µM
inactive: Potency (MKL-2)

CC[C@]1(O)C[C@H]2CN(CCC3=c4ccccc4=N[C]3[C@@](C(=O)OC)(c3cc4c(cc3OC)N(C)[C@H]3[C@@](O)(C(N)=O)[C@H](O)[C@]5(CC)C=CCN6CC[C@]43[C@@H]65)C2)C1
active: Potency (MKL-1) 0.0037 µM | Potency (MKL-2) 0.0469 µM

CCOC(=O)N1CCN([N+]([O-])=NOc2cc(ON=[N+]([O-])N3CCN(C(=O)OCC)CC3)c([N+](=O)[O-])cc2[N+](=O)[O-])CC1
inactive: Potency (NIH3T3)
active: Potency (MKL-2) 23.5 µM

Nc1ccn([C@@H]2O[C@H](CO)[C@@H](O)[C@H]2O)c(=O)n1
active: Potency (MKL-1) 9.35 µM | Potency (WaGa) 0.132 µM
inactive: Potency (MKL-2)

COc1cc2nccc(Oc3ccc(NC(=O)Nc4cc(C)on4)c(Cl)c3)c2cc1OC
inactive: Potency (Hek293T) | Potency (JEG-3)
active: Potency (WaGa) 23.5 µM

CN(C)CCOc1cc(-c2cn[nH]c2)ccc1NC(=O)C1COc2ccccc2O1 (centres undefined)
inactive: Potency (MCC-26) | Potency (C33A) | Potency (CAOV3) | Potency (CASKI) | Potency (Es-2) | Potency (HeLa) | Potency (Hek293T) | Potency (JEG-3) | Potency (OV90) | Potency (PA-1) | Potency (SKOV3) | Potency (Tov-21-G) | Potency (Tov112D)

O=c1[nH]nc(OCCCc2ccc(Cl)cc2)c(NCc2cccnc2)c1Br
inactive: Potency (MCC-26) | Potency (Es-2) | Potency (HeLa)
active: Potency (MKL-1) 23.5 µM | Potency (MKL-2) 14.8 µM

CCC(=O)N1CCN(c2ccc(-n3c(=O)ccc4cnc5ccc(-c6cnc7ccccc7c6)cc5c43)cc2C(F)(F)F)CC1
inactive: Potency (MKL-2) | Potency (WaGa) | activity change, negative = cytotoxicity (JEG-3) -16.3% [at 11.6 µM]
active: Potency (UISO) 0.0469 µM | Potency (Es-2) 0.141 µM | Potency (Hek293T) 0.1 µM | Potency (PA-1) 0.126 µM | Potency (Tov-21-G) 0.0794 µM

COc1ccc(-c2nc3ccc(C4=NNC(=O)CC4C)cc3[nH]2)cc1 (centres undefined)
17.8 µM (active) and inactive: Potency (CAOV3)
active: Potency (SKOV3) 35.5 µM
inactive: Potency (MCC-26) | Potency (C33A) | Potency (Es-2) | Potency (Hek293T) | Potency (JEG-3) | Potency (OV90)

COc1c(C)c2c(c(O)c1CC=C(C)CCC(=O)OCCN1CCOCC1)C(=O)OC2
active: Potency (MKL-2) 1.32 µM | Potency (WaGa) 2.64 µM

CC1(C)CC(=O)c2c(C(F)(F)F)nn(-c3ccc(C(N)=O)c(NC4CCC(O)CC4)c3)c2C1 (centres undefined)
inactive: Potency (HeLa)
active: Potency (UISO) 0.166 µM | Potency (OV90) 0.316 µM | Potency (PA-1) 0.447 µM | Potency (SKOV3) 0.398 µM | Potency (Tov-21-G) 0.355 µM

COC(=O)Nc1ccc(-c2nc(N3CCOCC3)c3cnn(C4CCN(C(=O)OC)CC4)c3n2)cc1
active: Potency (UISO) 0.526 µM | Potency (WaGa) 6.62 µM

O=C(O)Cc1cccc(OCCCN(Cc2cccc(C(F)(F)F)c2Cl)CC(c2ccccc2)c2ccccc2)c1
inactive: Potency (MKL-1) | Potency (MKL-2) | Potency (WaGa)

Cc1csc(-c2nnc(Nc3ccc(Oc4ncccc4-c4ccnc(N)n4)cc3)c3ccccc23)c1
inactive: Potency (MCC-26) | Potency (UISO) | Potency (C33A) | Potency (CASKI) | Potency (HeLa) | Potency (Hek293T) | Potency (JEG-3) | Potency (OV90) | Potency (PA-1) | Potency (Tov-21-G)
active: Potency (WaGa) 0.0118 µM

Clc1ccc(C2(c3ccc(-c4cn[nH]c4)cc3)CCNCC2)cc1
inactive: Potency (MCC-26) | Potency (MKL-2) | Potency (JEG-3) | Potency (Tov112D)
active: Potency (SKOV3) 31.6 µM | Potency (Tov-21-G) 12.6 µM

O=C(c1ccc(F)c(F)c1Nc1ccc(I)cc1F)N1CC(O)([C@H]2CCCCN2)C1
inactive: Potency (MCC-26) | Potency (MKL-1) | Potency (UISO) | Potency (WaGa)

Nc1nc(Cl)nc2c1ncn2[C@@H]1O[C@H](CO)[C@@H](O)[C@H]1F
active: Potency (MCC-26) 0.59 µM | Potency (MKL-1) 0.0132 µM
inactive: Potency (WaGa)

CNC(=O)c1cc(Oc2ccc(NC(=O)Nc3ccc(Cl)c(C(F)(F)F)c3)c(F)c2)ccn1
inactive: Potency (MCC-26) | Potency (CASKI) | Potency (Es-2) | Potency (HeLa) | Potency (Hek293T) | Potency (PA-1) | Potency (SKOV3) | Potency (Tov-21-G) | Potency (Tov112D)
active: Potency (MKL-2) 16.6 µM | Potency (UISO) 5.9 µM | Potency (WaGa) 18.7 µM
